The campaign covered roughly 110,000 compounds. About 230 (0.21%) showed an effect of 50% or more. Shown is part of a subset that was picked to be rich in strong results.
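Note: 30 min substrate incubation versus DMSO and 10 µM JCP410 controls.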

The target in this assay is DPAP1 (Plasmodium falciparum, UniProt Q8IIJ9). Put plainly: primary screen, percent inhibition; read by cleavage of a fluorogenic dipeptide substrate; higher = more effect of the substance. Also noted: species or system P. falciparum D10 trophozoite lysates; single well.
Sequence of DPAP1 (Q8IIJ9 whole entry, looked up): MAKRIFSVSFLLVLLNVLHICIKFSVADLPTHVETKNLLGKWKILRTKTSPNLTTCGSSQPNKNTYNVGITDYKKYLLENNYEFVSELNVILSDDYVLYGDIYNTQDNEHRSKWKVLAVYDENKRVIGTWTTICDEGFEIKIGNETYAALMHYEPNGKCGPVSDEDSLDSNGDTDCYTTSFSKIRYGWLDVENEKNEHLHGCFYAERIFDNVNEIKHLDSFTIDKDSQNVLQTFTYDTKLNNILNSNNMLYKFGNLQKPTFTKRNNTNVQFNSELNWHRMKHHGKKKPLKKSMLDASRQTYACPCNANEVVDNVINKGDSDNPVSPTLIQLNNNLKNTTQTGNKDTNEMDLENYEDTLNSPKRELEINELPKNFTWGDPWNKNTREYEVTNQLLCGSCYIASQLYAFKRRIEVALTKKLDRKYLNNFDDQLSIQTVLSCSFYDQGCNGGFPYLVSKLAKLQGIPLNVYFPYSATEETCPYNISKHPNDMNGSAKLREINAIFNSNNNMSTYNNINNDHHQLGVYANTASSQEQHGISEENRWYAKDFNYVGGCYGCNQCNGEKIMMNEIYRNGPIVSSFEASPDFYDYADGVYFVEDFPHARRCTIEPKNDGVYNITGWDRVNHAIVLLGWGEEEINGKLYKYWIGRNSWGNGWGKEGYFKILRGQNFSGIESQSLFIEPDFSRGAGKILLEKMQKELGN
With `O=C1CC(c2ccccc2)NC(=O)N1` (stereo not drawn), the “% Inhibition @ 10 uM” value is -2.86%.

Regarding `COc1ccc2nc3sc(C(=O)N4CCOCC4)cc3cc2c1`, the “% Inhibition @ 10 uM” value is listed as 89.7%. Then `COC(=O)/C(C#N)=C/c1c(Oc2cccc(C)c2C)nc2ccccn2c1=O`, with -5.1%; and `COc1ccc(CN2CSC3=C(C#N)C(c4ccc(C)cc4)CC(=O)N3C2)cc1` (stereo not drawn), with 43.8%. The same measure for `CCOC(=O)N1CCN(C(=O)Cc2cn(C)c3ccccc23)CC1`: 85.9%; for `CCOC(=O)C1=C(CN2CCN(C)CC2)NC(=O)NC1c1cccc(OC)c1OC` (stereo not drawn): 3.75%; for `O=C1CC(c2nc(-c3ccccc3)cs2)C2(CCCCC2)O1` (stereo not drawn): 4.08%. The same measure for `C=CCSc1nnc(NC(=O)Cc2coc3ccc(C)cc23)s1`: 1%; for `COc1ccc2cc3cc(C(=O)NCCN(C)C)oc3nc2c1`: -1.54%; for `Cc1ccc2c(c1)-c1onc(C(=O)NCCC(C)C)c1CO2`: 1.14%.

Regarding `CSCCCN(C)CCc1ccccn1`, the “% Inhibition @ 10 uM” value is -7.56%.

For `O=C(NCCc1ccc(Cl)cc1)c1noc2c1COc1ccccc1-2`, the “% Inhibition @ 10 uM” value amounted to 82.6%. In the case of `N#Cc1c(-c2ccc(F)cc2)cc(C2CC2)nc1S`, the “% Inhibition @ 10 uM” value is recorded as 4.63%. The same measure for `CN1CCc2c(c(S)sc(=N)c2C#N)C1`: 5.59%; for `C(=C\c1ccccc1)/CN1CCN(C2CCN(CCc3ccccc3)CC2)CC1`: 97.7%; for `CCN1C(=O)C(=CNc2ccc3c(c2)-c2ccccc2C3)C(=O)N(CC)C1=O`: -0.996%.

As to `CCCCCCc1cc2cc(C#N)c(=O)oc2cc1O`, the “% Inhibition @ 10 uM” value was 67.5%.

Take `Cn1c(=O)c2nc(-c3ccccc3)c(-c3ccccc3)nc2n(C)c1=O`: the “% Inhibition @ 10 uM” value stood at 4.03%. Then `CN1C2CCC1CC(N1CCN(Cc3ccccc3)CC1)C2` (stereo not drawn), with -1.5%; and `NC(=O)c1sc2nc(N3CCOCC3)c3c(c2c1N)CCCC3`, with 50.2%. In the case of `Cc1ccc(C2CC(=O)N3CN(C(C)c4ccccc4)CSC3=C2C#N)cc1` (stereo not drawn), the “% Inhibition @ 10 uM” value is 10.6%.

Turning to `CCOC(=O)c1c(C)nc(S)c(C#N)c1-c1ccc(OC)cc1`, the “% Inhibition @ 10 uM” value is recorded as 52.9%.

Turning to `CC(C)OCCCNC(=O)c1noc2c1COc1ccccc1-2`, the “% Inhibition @ 10 uM” value was determined as 58.6%. With `Cc1ccc(NC(=O)C(Cc2ccc([N+](=O)[O-])cc2)N2C(=O)c3ccccc3C2=O)cc1[N+](=O)[O-]` (stereo not drawn), the “% Inhibition @ 10 uM” value is recorded as -2.47%.

Turning to `Cc1cc(C)c(C#N)c(SCc2ccccc2)n1`, the “% Inhibition @ 10 uM” value is -0.305%. As to `O=C1NC(=O)c2cccc3cccc1c23`, the “% Inhibition @ 10 uM” value is recorded as -4.51%. The same measure for `COCCN1C(=O)/C(=C/c2ccc(C)cc2)S/C1=N\c1ccccc1`: -11.1%. For `COc1ccc(/C(O)=C/C=N/c2ccc3c(c2)OCO3)cc1`, the “% Inhibition @ 10 uM” value is recorded as -4.12%.

Consider `CCOc1cc(Br)c(C=C2C(=O)NC(=O)NC2=O)cc1OC`, for which the “% Inhibition @ 10 uM” value is on record as -2.39%.

As for `CCc1ccc2ncc(S(=O)(=O)c3ccccc3)c(N3CCCC3)c2c1`, the “% Inhibition @ 10 uM” value amounted to -3.69%.

Take `COc1ccccc1NC(=O)c1cnc(Nc2nc3ccccc3o2)nc1C`: the “% Inhibition @ 10 uM” value is -4.12%. Regarding `COc1ccc(-c2coc3cc(OC)ccc3c2=O)c(O)c1`, the “% Inhibition @ 10 uM” value came out at 62.1%. Then `CCOc1ccc(C(=O)NCC2CCN(C(=O)c3ccc(OCC)cc3)CC2)cc1`, with 5%; and `Cc1nc(O)nc(O)c1S(=O)(=O)N1CCN(CCOc2ccc(Cl)cc2)CC1`, with -1.38%.

Regarding `C#CCSc1nc(-c2ccccc2)cc(C(F)(F)F)c1C#N`, the “% Inhibition @ 10 uM” value is listed as -10.2%. `Cc1sc2ncn(CC(=O)NC3CCCC(C)C3C)c(=O)c2c1S(=O)(=O)N1CCC(C)CC1` (stereo not drawn): the “% Inhibition @ 10 uM” value is recorded as -4.67%.

Consider `COCCCNC(=O)Cc1coc2ccc3ccccc3c12`, for which the “% Inhibition @ 10 uM” value amounted to 2.01%. For `COc1ccccc1NC(=O)C1=C(C)N=C2CCCC(O)=C2C1c1ccc(OC)c(OC)c1` (stereo not drawn), the “% Inhibition @ 10 uM” value is 2.51%. Then `COc1ccc(CN2CSC3=C(C#N)C(c4cccs4)CC(=O)N3C2)cc1` (stereo not drawn), with 50.8%; and `COc1ccc2nc3sc(C(=O)NCCCN4CC(C)CC(C)C4)cc3cc2c1` (stereo not drawn), with -2.44%; and `N#Cc1c(C(F)(F)F)cc(-c2cccs2)nc1SCC(=O)NC1CC1`, with 1.76%. Then `CCc1c(C#N)c(N)nc(S)c1C#N`, with 74.5%; and `O=C(/C=C/c1ccco1)N(Cc1cccc(F)c1)C1CCS(=O)(=O)C1` (stereo not drawn), with -1.35%; and `CCCCCCc1cc2cc(C(=O)O)c(=O)oc2cc1O`, with 4.08%. For `Cn1nc(C(=O)NCCc2ccccc2)c2c1-c1ccccc1SC2`, the “% Inhibition @ 10 uM” value was -0.495%.

Take `COC(=O)c1sc2nc(-c3ccccc3)cc(-c3ccc(OC)cc3)c2c1N`: the “% Inhibition @ 10 uM” value is recorded as 2.79%. As to `CC(C)CC(=O)Nc1ccc(-c2nc3cc(Cl)ccc3o2)cc1`, the “% Inhibition @ 10 uM” value is on record as -1.57%.

As to `Cc1ccc(N2C(=O)C3C4c5ccccc5C(C(C)O)(c5ccccc54)C3C2=O)cc1` (stereo not drawn), the “% Inhibition @ 10 uM” value is on record as 53.4%. As to `CSC1=C(C#N)C2(CCCC2)C(C#N)C(=O)N1` (stereo not drawn), the “% Inhibition @ 10 uM” value is recorded as -0.239%. For `CCc1nc2ccccc2c(NC(=O)CN2CCCC2)c1C`, the “% Inhibition @ 10 uM” value turned out to be -4.96%.

Regarding `COc1ccccc1NC(=O)c1cc(OC)c(OC)c(OC)c1`, the “% Inhibition @ 10 uM” value was -5.67%.
